Data from paper PMC5540273 (PLoS ONE, 2017).

How the values were obtained:
Details in all cases: concentration: 1 μM, replicates: in singlicate; n = 1
[1] = system: T1, TAK1
T1 construct: gene MAP3K7

[2] = system: TAOK1
[3] = system: TAOK2
[4] = system: TAOK3
[5] = system: TBK1
[6] = system: TEC
[7] = system: TESK1
[8] = system: TGFBR1
[9] = system: TGFBR2
[10] = system: TIE1
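Further: KINOMEscan kinase panel screen.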

SMILES	%Inh [1]	%Inh [2]	%Inh [3]	%Inh [4]	%Inh [5]	%Inh [6]	%Inh [7]	%Inh [8]	%Inh [9]	%Inh [10]
CCn1c(-c2ccoc2)nc2cnccc21 [SB-733887]	91.4%	0%	0%	0%	12%	16%	29%	0%	0%	0%
Cc1nn2c(=O)cc(N3CCOCC3)nc2n1Cc1cccc(Cl)c1Cl [GSK2342769]	0%	0%	0%	0%	11%	0%	10%	0%	44%	12%
Cc1ccc(-c2ccc3c(ccc4sc5c(c43)NC[C@@H](C)N=C5N(C)C)n2)cn1	7%	0%	0%	0%	0%	9%	0%	0%	13%	0%
CCC(=O)c1c(-c2ccccc2)c2cc(Cl)ccc2c(=O)n1Cc1cc(S(C)(=O)=O)n(CC(F)F)n1	0%	8%	11%	0%	24%	0%	11%	7%	0%	0%
COC(=O)c1c(-c2ccccc2)c2cc(C)ccc2c(=O)n1Cc1ccccc1	0%	0%	0%	0%	0%	1%	0%	0%	0%	0%
CCC(=O)c1c(-c2ccccc2)c2cc(Cl)ccc2c(=O)n1Cc1ccc(C(=O)O)cc1	0%	0%	0%	0%	0%	10%	6%	11%	0%	0%
Nc1ncnc2c1ncn2-c1cccc(F)c1 [SKF-97560]	0%	19%	0%	0%	23%	3%	15%	12%	0%	0%
COc1cc(Nc2ccnc3ccc(C(F)(F)F)cc23)cc(OC)c1OC [GW577382]	0%	0%	0%	0%	4%	0%	52%	8%	9%	0%
COc1cc(Nc2nccc(N3CCC(NC(=O)C(C)c4ccc(Cl)cc4)C3)n2)cc(OC)c1OC (stereo not drawn) [GSK1379757]	0%	0%	0%	0%	14%	0%	27%	0%	0%	10%
COc1cc2ncn(-c3cc(OCc4ccncc4Br)c(C(N)=O)s3)c2cc1OC [GW854278]	0%	4%	0%	0%	24%	2%	26%	17%	0%	31%
Cc1nnc(-c2ccc(C)c(-c3ccc(C(=O)O)cc3)c2)o1 [GW608005]	0%	0%	0%	2%	2%	0%	0%	0%	0%	15%
Cl.NS(=O)(=O)c1cccc(Nc2cc(-c3ccc(F)cc3)n[nH]2)c1 [GW824645]	0%	0%	36%	13%	35%	0%	6%	23%	1%	0%
Nc1n[nH]c2ncc(-c3ccccc3)cc12 [SB-517081]	0%	0%	9%	2%	13%	6%	37%	0%	0%	18%
FC(F)(F)c1ccc(-c2ncn(CCCN3CCOCC3)c2-c2ccncc2)cc1 [SB-217780]	24%	0%	0%	0%	3%	3%	12%	2%	0%	15%
Cc1nnc(-c2ccc3ncn(-c4ccc(S(C)=O)cc4)c3c2)o1 (stereo not drawn)	3%	100%	0%	96.2%	19%	1%	8%	0%	38%	0%
CC(C)(C)c1ccc(C(=O)Nc2cn3cc(-c4ccccc4)ccc3n2)cc1	0%	0%	4%	0%	38%	19%	8%	0%	8%	0%
OCCCNc1nccc(-c2c(-c3cccc(C(F)(F)F)c3)nn3cc(C(F)(F)F)ccc23)n1 [GW630813]	0%	0%	0%	0%	10%	0%	11%	0%	0%	0%
CCc1ccc(-c2ccc3c(c2)-c2nn(C)cc2S(=O)(=O)N3C)cc1	0%	0%	37%	0%	0%	0%	2%	1%	0%	0%
